These results are taken from PubChem BioAssay (NCATS).

A number with no mark means an inactive call. Inconclusive results are not listed. Active and inactive are the calls of the source. Unless noted, the call rests on the fitted dose curve; in most records, active means well fitted curve in the direction sought with a large enough effect; inconclusive means small, poorly fitted or top-dose-only effect, or another doubt; inactive means no such curve, though single readings can be large; an effect the other way counts as inactive or inconclusive.

Assay [1] has as its target T1, Tyrosine-protein phosphatase non-receptor type substrate 1 (Homo sapiens) + Leukocyte surface antigen CD47 (Homo sapiens) (UniProt P78324+Q08722). The assay can be described thus: CD47-SIRPalpha protein protein interaction - LANCE assay qHTS validation (AID 1347057; active means well fitted curve in the direction sought with a large enough effect in the signal ratio, with a control signal flat, not every such curve was filed as active; the % refers to the signal ratio; further: series mostly up to about 38 µM). In short, it runs like this:
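Inhibition of soluble CD47/SIRPalpha ectodomain association by titrated compounds, measured as 665/615 nm time-resolved FRET ratio after sequential 30 min room-temperature incubations.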
(TR-FRET usually uses a lanthanide donor and a delayed reading to cut background.)

Assay [2] addresses T1, Tyrosine-protein phosphatase non-receptor type substrate 1 (Homo sapiens) + Leukocyte surface antigen CD47 (Homo sapiens). Kind of assay: CD47-SIRPalpha protein protein interaction - HTRF assay qHTS validation (AID 1347058; active means well fitted curve in the direction sought with a large enough effect in the signal ratio, not every such curve was filed as active; the % refers to the signal ratio; further: series mostly up to about 38 µM). The essentials: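 Soluble extracellular domains (6His-CD47, Avi-tag-biotinylated SIRPalpha) in PBS pH 7.4 with 0.05% IGEPAL CA-630. Compounds were preincubated 30 min at RT with CD47 and anti-His-Eu, then SIRPalpha and SAV-XL665 were added. TR-FRET 665/615 ratio.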

The target of assay [3] is Parathyroid hormone/parathyroid hormone-related peptide receptor (Homo sapiens) (UniProt Q03431). The assay can be described thus: qHTS for PTHR1 Agonists: Optimization Screen against the NCGC LOPAC library (AID 1347079).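 Further: GloSensor cAMP luminescence in HEK-293 GP2 cells expressing human PTHR1 with IBMX.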 The essentials:
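Signal increase flags agonism. GP2 cells, derived from HEK-293, express human PTHR1 and a GloSensor cAMP construct.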

For assay [4], the target named is N-terminal Xaa-Pro-Lys N-methyltransferase 1 (Homo sapiens) (UniProt Q9BV86). Kind of assay: qHTS Assay for Inhibitors of N-terminal methyltransferase 1 (NTMT1): LOPAC validation of the NTMT1 SAHH-coupled ThioGlo3 Assay (AID 1347143).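 Further: SAH from peptide methylation measured as thiol fluorescence via SAHH coupling and ThioGlo3; nearly all actives have a fitted effect of over 70% in size.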 Further: potency means the concentration at half of the fitted maximal effect. The essentials: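 Steps: dispense 125nM NTMT1; pin-transfer test compounds at several concentrations, with 1uM RCC1-6 peptide as control; incubate 1 min; start with reagent holding 100uM SAM, 10uM SAHH, 15uM ThioGlo3; read at 0 and 30 min.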
Sequence of N-terminal Xaa-Pro-Lys N-methyltransferase 1 (Homo sapiens) (Q9BV86 whole entry, looked up): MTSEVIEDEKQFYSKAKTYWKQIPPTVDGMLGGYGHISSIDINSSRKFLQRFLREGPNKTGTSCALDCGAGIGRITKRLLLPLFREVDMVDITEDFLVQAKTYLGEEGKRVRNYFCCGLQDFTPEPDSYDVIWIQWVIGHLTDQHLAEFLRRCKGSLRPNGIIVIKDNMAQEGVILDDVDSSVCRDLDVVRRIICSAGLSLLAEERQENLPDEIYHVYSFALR
(In general: qHTS replaces the single test concentration by a dilution series.)

For assay [5], the system named is Zika virus NS2B-NS3 protease (unlinked). The assay can be described thus: Optimization of GU AMC qHTS for Zika virus inhibitors: Unlinked NS2B-NS3 protease assay (AID 1347151). Further: nearly all actives have a fitted effect of over 80% in size. Further: potency means the concentration at half of the fitted maximal effect. In short, it runs like this: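 Noncovalent complex of NS2B hydrophilic domain and NS3 protease domain, 25 nM final, in 10 mM Tris-HCl pH 8.0, 0.01% Tween 20. AMC fluorescence change over 15 min at room temperature was fitted to a 4-parameter Hill equation.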

Assay [6] relates to Zika virus NS2B-NS3 protease. Kind of assay: Primary screen GU AMC qHTS for Zika virus inhibitors (AID 1347154). Further: nearly all actives have a fitted effect of over 70% in size. The essentials:
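Unlinked Zika NS2B hydrophilic domain–NS3 protease complex at 25 nM in 10 mM Tris-HCl pH 8.0, 0.01% Tween 20, with an AMC peptide substrate. Fluorescence change (340/450 nm) over 15 min at room temperature, normalized to controls, fitted to 4-parameter Hill.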

The target of assay [7] is T1, Tyrosine-protein phosphatase non-receptor type substrate 1 (Homo sapiens) + Leukocyte surface antigen CD47 (Homo sapiens). Kind of assay: CD47-SIRPalpha protein protein interaction - Alpha assay qHTS validation (AID 1347059).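 Further: bead proximity luminescence from CD47 binding SIRPalpha after compound preincubation with SIRPalpha.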 In short, it runs like this:
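SIRPalpha-biotin 25 nM + cpd, 30 min RT, dark; add CD47-His 12.5 nM, 30 min; add Ni-NTA/SAV beads 10 ug/mL, 30 min; AlphaScreen. Buffer PBS pH 7.4 + 0.05% IGEPAL CA-630. Non-biotinylated SIRPalpha as control inhibitor.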

A further assay addresses Furin (Homo sapiens) (UniProt P09958). Kind of assay: Furin counterscreen qHTS for Zika virus inhibitors (AID 1347149).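 Further: purified recombinant full-length human furin enzyme at 5 nM; fluorescence gain from furin cutting a BOC-RVRR-AMC peptide substrate over 15 min; top concentration of the series differs between compounds; nearly all actives have a fitted effect of over 70% in size.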 In short, it runs like this: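 Counterscreen measures cleavage of 2 microM BOC-RVRR-AMC, below its ~15 microM Km, by 5 nM full-length human furin at pH 7.0 after a 15-min compound preincubation. Inhibition derives from the 15-min fluorescence increase at 37C.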
(In general: A counterscreen serves to expose hits that act by an unwanted route or on another target.)

Assay [8] concerns Zika virus NS2B-NS3 protease (linked construct). Kind of assay: Confirmatory screen NINDS AMC qHTS for Zika virus inhibitors (AID 1347152).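 Further: AMC fluorescence gain from cleaved Bz-Nle-KRR-AMC substrate over 15 min; top concentration of the series differs between compounds; nearly all actives have a fitted effect of over 70% in size.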 The essentials: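 Purified NS2B-NS3 protease with NS2B hydrophilic domain linked to NS3 protease domain by flexible linker, 1 nM final in 10 mM Tris-HCl pH 8.0, 0.01% Tween 20. Compounds preincubated 15 min, room temperature; Bz-Nle-KRR-AMC 10 microM (Km 18.3 µM); 15-min fluorescence change, 4-parameter Hill fit.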

In assay [9] the test system is Zika virus NS2B-NS3 protease (unlinked complex). The assay can be described thus: Confirmatory screen GU AMC qHTS for Zika virus inhibitors (AID 1347153). Further: nearly all actives have a fitted effect of over 70% in size. The essentials:
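Unlinked NS2B-NS3 complex (25 nM) in 10 mM Tris-HCl pH 8.0, 0.01% Tween 20 preincubated 15 min with compound, then 10 microM Bz-Nle-KRR-AMC (Km 18.3 µM). Fluorescence change over 15 min, normalized, Hill-fitted.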

T1 sequence (P78324 whole entry, looked up, the tested form may be a part): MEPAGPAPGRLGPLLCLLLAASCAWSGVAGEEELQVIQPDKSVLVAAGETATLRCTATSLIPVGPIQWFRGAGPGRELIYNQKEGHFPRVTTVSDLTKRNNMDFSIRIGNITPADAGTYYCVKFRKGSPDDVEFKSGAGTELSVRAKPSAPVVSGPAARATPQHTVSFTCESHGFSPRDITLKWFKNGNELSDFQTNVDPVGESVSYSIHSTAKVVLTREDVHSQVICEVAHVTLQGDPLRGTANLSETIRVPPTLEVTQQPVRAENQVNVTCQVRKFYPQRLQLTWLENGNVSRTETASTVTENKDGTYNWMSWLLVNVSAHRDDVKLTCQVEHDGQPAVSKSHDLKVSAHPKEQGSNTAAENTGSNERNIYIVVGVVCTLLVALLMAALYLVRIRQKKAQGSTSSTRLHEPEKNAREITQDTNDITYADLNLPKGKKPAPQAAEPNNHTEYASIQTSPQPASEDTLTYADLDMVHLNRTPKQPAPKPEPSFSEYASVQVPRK
T1 sequence (Q08722 whole entry, looked up, the tested form may be a part): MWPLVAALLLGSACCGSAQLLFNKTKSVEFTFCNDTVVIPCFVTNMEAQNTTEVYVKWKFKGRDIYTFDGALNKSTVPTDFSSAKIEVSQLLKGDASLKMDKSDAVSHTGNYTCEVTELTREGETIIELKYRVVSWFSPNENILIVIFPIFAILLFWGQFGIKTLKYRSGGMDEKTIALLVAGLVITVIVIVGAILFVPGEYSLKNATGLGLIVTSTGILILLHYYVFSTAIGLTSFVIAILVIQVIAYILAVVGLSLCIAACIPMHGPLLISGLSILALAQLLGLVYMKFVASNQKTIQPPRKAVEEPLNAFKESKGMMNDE
Sequence of Furin (Homo sapiens) (P09958 whole entry, looked up): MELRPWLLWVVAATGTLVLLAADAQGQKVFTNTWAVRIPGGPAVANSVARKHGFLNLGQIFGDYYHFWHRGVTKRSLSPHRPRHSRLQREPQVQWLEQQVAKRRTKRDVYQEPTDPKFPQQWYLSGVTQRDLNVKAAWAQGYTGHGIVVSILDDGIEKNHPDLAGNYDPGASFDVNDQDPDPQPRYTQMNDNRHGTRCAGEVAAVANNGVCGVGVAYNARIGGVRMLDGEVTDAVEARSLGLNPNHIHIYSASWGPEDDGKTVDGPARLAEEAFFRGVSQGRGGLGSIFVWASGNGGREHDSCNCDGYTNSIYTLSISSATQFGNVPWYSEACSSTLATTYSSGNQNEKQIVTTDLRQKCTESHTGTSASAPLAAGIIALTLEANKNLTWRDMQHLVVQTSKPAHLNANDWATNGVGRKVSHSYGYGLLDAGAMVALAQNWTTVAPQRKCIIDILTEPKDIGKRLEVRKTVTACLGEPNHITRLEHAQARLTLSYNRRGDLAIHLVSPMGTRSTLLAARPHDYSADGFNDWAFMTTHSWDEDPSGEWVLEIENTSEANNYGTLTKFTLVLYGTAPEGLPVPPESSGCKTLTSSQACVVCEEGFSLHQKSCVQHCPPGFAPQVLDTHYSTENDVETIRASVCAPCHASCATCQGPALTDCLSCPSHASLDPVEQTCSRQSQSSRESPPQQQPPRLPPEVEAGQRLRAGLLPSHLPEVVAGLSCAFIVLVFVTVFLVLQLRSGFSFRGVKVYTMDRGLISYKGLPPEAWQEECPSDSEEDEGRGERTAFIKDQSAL
Sequence of Parathyroid hormone/parathyroid hormone-related peptide receptor (Homo sapiens) (Q03431 whole entry, looked up): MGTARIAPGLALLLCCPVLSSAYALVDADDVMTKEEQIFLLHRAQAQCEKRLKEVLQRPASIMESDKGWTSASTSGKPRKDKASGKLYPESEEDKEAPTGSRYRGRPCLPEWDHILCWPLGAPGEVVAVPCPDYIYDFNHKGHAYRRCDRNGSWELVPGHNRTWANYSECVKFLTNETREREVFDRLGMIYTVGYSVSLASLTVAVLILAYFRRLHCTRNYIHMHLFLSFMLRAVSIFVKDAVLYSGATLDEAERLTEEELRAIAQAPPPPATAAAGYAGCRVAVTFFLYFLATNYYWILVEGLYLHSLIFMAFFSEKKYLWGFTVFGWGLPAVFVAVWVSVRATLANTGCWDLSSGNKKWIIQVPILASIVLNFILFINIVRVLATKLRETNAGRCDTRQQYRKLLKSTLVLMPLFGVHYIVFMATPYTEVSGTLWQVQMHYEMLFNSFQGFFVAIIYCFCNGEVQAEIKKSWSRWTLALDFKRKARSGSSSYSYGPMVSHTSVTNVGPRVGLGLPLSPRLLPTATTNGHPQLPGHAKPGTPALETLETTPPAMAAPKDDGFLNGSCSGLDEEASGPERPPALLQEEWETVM

As to `S=C(S)N1CCCC1`, the Potency result in assay [1], in assay [3], in [5] and in assay [6] was “inactive” throughout. For the same molecule, in assay [2], the result was inactive. The Potency in assay [4] was 20 µM (active).
With `CCCc1c(OCCCOc2ccc(OCC(=O)O)cc2)ccc(C(C)=O)c1O`, the Potency result (in assay [1]; in assay [7]; in the assay with Furin (Homo sapiens)) was “inactive” in each case. Also, in assay [2], the outcome was inactive.
`Brc1c(Br)c(Br)c2[nH]cnc2c1Br`: the Potency result in assay [1] and in [3] was “inactive” in each case. In addition, the result in assay [2] was inactive. In [4], the Potency was 50.1 µM (active).
As to `NCC(O)C1CCCCCCC1` (configuration not stated), the Potency result in assay [1], in [3] and in assay [5] was “inactive” in each case. Besides, the outcome in assay [2] was inactive.
For the molecule `C=C1C(=O)O[C@@H]2[C@H]3O[C@]3(C)CCC=C(C)CC[C@@H]12`, the Potency result in assay [1], in assay [3], in assay [4], in assay [5] and in assay [6] was “inactive” throughout. Moreover, the outcome in [2] was inactive.
As for `CC(C)[C@@H]1CC[C@@H](C)C[C@@H]1P(=O)(c1ccccc1)c1ccccc1`, the Potency result in assay [1], in [3], in assay [4] and in assay [5] was “inactive” each time. Besides, the result in assay [2] was inactive.
Turning to `CCSC(=N)N`, the Potency result in [1], in assay [3], in assay [5] and in assay [6] was “inactive” throughout. In addition, the outcome in [2] was inactive.
For the molecule `O=c1[nH]c2ccccc2c2ccccc12`, the Potency entry in assay [1], in [7] and in assay [6] was “inactive” in each case. In [2], the result was inactive. The Potency in assay [5] was 26.7 µM (active).
For `CCCn1c(=O)c2[nH]c(C3CCCC3)nc2n(CCC)c1=O`, the Potency entry in [1], in [3], in assay [4] and in assay [6] was “inactive” each time. The outcome in [2] was inactive.
On to `CC(N)=NCCCC[C@@H](N)C(=O)O`, for which the Potency entry in [1], in assay [3], in assay [4] and in assay [5] was “inactive” in each case. Besides, the outcome in [2] was inactive.
For `CNc1cc(NS(=O)(=O)c2ccc(N)cc2)nc(NC)n1`, the Potency entry in assay [1], in assay [3], in assay [5] and in [6] was “inactive” in each case. Also, the outcome in [2] was inactive.
As for `Cc1ccccc1/C=C/C1=NCCN1`, the Potency result in [1], in assay [3] and in assay [5] was “inactive” in each case. For the same molecule, in assay [2], the outcome was inactive.
Turning to `O=c1onc2n1-c1cc(Br)ccc1OC2`, the Potency entry in assay [1], in [3], in assay [4] and in assay [5] was “inactive” in each case. In addition, in assay [2], the result was inactive.
Regarding `Nc1ccc(-c2ccc3ccccc3n2)cc1`, the Potency result (in assay [1]; in [7]; in [3]; with Furin (Homo sapiens); in [8]; in assay [9]) was “inactive” in each case. The figures for the Potency in assay [4] and in assay [5] were 39.8 µM (active) and 23.8 µM (active), respectively.
Consider `COc1ccc2c(c1)c(CC(=O)O)c(C)n2Cc1ccc(Cl)cc1`, for which the Potency result in assay [1], in assay [7] and in [3] was “inactive” throughout.
In the case of `COc1ccc(-c2cc3ncc(C)n3c(Nc3ncccc3C(N)=O)n2)cc1OC`, the Potency entry in assay [1], in [7] and in assay [3] was “inactive” each time. Moreover, the Potency in assay [4] was 56.2 µM (active); in assay [5], 26.7 µM (active).
For the molecule `C=CCN1CCc2cc(O)c(O)cc2C(c2ccccc2)C1` (configuration not stated), the Potency entry in assay [1], in assay [7], in assay [3] and in assay [5] was “inactive” in each case. The Potency in assay [4] is 35.5 µM (active).
Consider `O=C(O)[C@H]1NCCC[C@H]1C(=O)O`, for which the Potency result in [1], in assay [7], in assay [3], in assay [4] and in assay [5] was “inactive” throughout.
Regarding `COc1ccccc1N1CCN(CCCCNC(=O)c2ccc3ccccc3c2)CC1`, the Potency entry in assay [1], in assay [7], in assay [3], in [4] and in assay [5] was “inactive” throughout.
For `COc1cc(/C=C(\C#N)C(=O)c2ccc(O)c(O)c2)cc(I)c1O`, the Potency result in assay [1], in [7] and in assay [3] was “inactive” in each case. Moreover, the Potency in assay [4] is 50.1 µM (active).
Take `O=C(O)CCC(=O)N1CCCC1C(=O)O` (configuration not stated): the Potency entry in assay [1], in assay [7], in assay [3], in assay [4] and in [5] was “inactive” throughout.
Turning to `CO/N=C(\C(=O)N[C@@H]1C(=O)N2C(C(=O)O)=C(CSc3nc(=O)c(O)nn3C)CSC12)c1csc(N)n1` (some centres not stated), the Potency entry in assay [1], in assay [7], in assay [3], in assay [4] and in assay [5] was “inactive” in each case.
With `NC(N)=N[C@@H](CCC(=O)O)C(=O)O`, the Potency entry in assay [1], in assay [7], in [3], in assay [4] and in assay [5] was “inactive” each time.
For `CNCCc1cnc(CCC(c2ccccc2)c2ccccc2)[nH]1`, the Potency entry in assay [1], in assay [7] and in [3] was “inactive” each time.
On to `O=C1Cc2c([nH]c3ccc(Br)cc23)-c2ccccc2N1`, for which the Potency entry in [1], in assay [7], in assay [3], in [5] and in [6] was “inactive” each time. The Potency in [4] was 50.1 µM (active).
For `Nc1ccc(N2C(=O)c3ccccc3C2=O)c(Cl)c1`, the Potency result in assay [1], in assay [7], in [3] and in assay [4] was “inactive” in each case.
Consider `Cc1nc(N=Nc2ccc(S(=O)(=O)O)cc2S(=O)(=O)O)c(COP(=O)(O)O)c(C=O)c1O`, for which the Potency entry (in [1]; in assay [7]; in assay [3]; in assay [4]; with Furin (Homo sapiens); in assay [5]) was “inactive” throughout. The Potency result in assay [6] was “inactive”.
For `N[C@@H](CCCC(=O)O)C(=O)O`, the Potency result in assay [1], in assay [7], in [3], in assay [4] and in assay [5] was “inactive” in each case.
As for `Cc1ccc2c(c1)C(N1CCN(C)CC1)=Nc1cccnc1N2`, the Potency result in assay [1], in assay [7], in [3], in assay [4] and in [5] was “inactive” throughout.
With `CC(=O)O[C@H]1Cc2ccccc2N(C(N)=O)c2ccccc21`, the Potency entry in assay [1], in assay [4] and in assay [5] was “inactive” in each case. Besides, the result in [2] was inactive.
For `O=C(O)/C(=C/c1c(C(=O)O)[nH]c2cc(Cl)cc(Cl)c12)c1ccccc1`, the Potency entry in assay [1], in assay [7], in assay [3], in assay [4] and in [5] was “inactive” each time.
On to `CCCCC[C@H](CC(=O)NO)C(=O)N[C@H](C(=O)N1CCC[C@H]1CO)C(C)C`, for which the Potency entry in assay [1], in assay [7], in [3], in assay [4] and in assay [5] was “inactive” each time.
